# Screens from PubChem.
# PP5 primary: PP5 phosphatase inhibitors, primary screen, biochemical, fluorescence. Serine/threonine-protein phosphatase 5 (Homo sapiens), P53041. purified PP5c, OMFP substrate fluorescence. inhibition, % at 6.7 µM. 0.18% of 320,000 active. AID 1987, 2009;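 active = inhibition above the campaign's mean inhibition across all tested compounds plus 3 SD, cut at about 9.5% in these data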;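 also: 0% = DMSO only and 100% = 100 µM cantharidin control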
# Target sequence (P53041 whole entry, looked up): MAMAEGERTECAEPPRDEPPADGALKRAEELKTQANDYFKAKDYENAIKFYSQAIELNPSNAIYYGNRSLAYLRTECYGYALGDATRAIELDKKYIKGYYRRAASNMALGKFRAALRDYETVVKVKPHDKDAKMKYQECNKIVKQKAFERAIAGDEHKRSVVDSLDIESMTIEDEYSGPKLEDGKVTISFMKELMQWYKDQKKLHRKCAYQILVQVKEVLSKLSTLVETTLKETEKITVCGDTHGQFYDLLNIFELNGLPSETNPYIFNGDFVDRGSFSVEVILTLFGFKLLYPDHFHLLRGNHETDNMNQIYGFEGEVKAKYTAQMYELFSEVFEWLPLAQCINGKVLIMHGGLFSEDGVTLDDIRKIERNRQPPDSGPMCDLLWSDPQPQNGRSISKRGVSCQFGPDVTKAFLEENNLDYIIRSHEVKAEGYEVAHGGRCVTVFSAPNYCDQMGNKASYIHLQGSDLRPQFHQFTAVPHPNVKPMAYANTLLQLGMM
# Beta apoptosis: inhibitors of cytokine-induced beta cell apoptosis, primary screen, luminescence. protection from apoptosis, % (test concentration not listed). INS-1E cytokine-induced death, ATP luminescence, 48 h; percent of positive-control rescue, neutral wells zero. 0.8% of 300,000 active;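 active = Every replicate reaches about 75%, or at least half do and their mean reaches it too, limit read from the data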;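 also: 0% = cytokine-treated negative control wells and 100% = positive control rescue; higher means more ATP so stronger rescue from cytokine killing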
# PP1 counter: PP1-alpha phosphatase inhibitors, primary screen, counter-screen for PP5 inhibitor project, biochemical, fluorescence, OMFP substrate, single point; Serine/threonine-protein phosphatase PP1-alpha catalytic subunit (Homo sapiens), P62136; purified PP1alpha; inhibition, % at 6.7 µM; 0.9% of 320,000 active;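 active = inhibition above the mean inhibition of all tested compounds plus 3 SD, computed separately for each screening campaign, cut at about 15% in these data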
# CSC inhib: cancer stem cell viability inhibitors, primary screen, luminescence; cancer stem cell-like cells viability; inhibition, % at 7.5 µM; 1.1% of 300,000 active; AID 2717, 2010; in the data active = inhibition above about 75%; tested in HMLE shEcad cells
# SKKanGAS inh: S. pyogenes SKKanGAS growth inhibitors in kanamycin, primary screen, streptokinase expression inhibitor project, SKKanGAS strain, BacTiter-Glo luminescence; 1.3% of 300,000 active; 6 h; inhibition, % at 7.5 µM;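 active = mean replicate score, as percent of positive control median, at least 50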;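 also: strain carries kanamycin resistance gene driven by streptokinase promoter and grows in 40 µg/ml kanamycin; loss of luminescence reflects streptokinase promoter inhibition or plain growth inhibition; 0% = median of DMSO wells and 100% = positive control at its reference dose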
# * = called active by the depositor; . = not tested or not shown. Rows were chosen to be rich in hits. Some 3.1% of all compounds tested hit in one or more screens of this group.
SMILES,PP5 primary,Beta apoptosis,PP1 counter,CSC inhib,SKKanGAS inh
CCCCN(CC)CCNC(=O)c1cc2c(-c3ccc(Cl)cc3)nn(C)c2s1,-2,20,2,112*,-2
Cc1ccccc1N1CCN(C2CCCN(C(=O)CCC3(C)CC3)C2)CC1 (stereo not given),3,.,2,1,-6
C=CCn1c(CNc2ccc(C)cc2)nnc1SCC(=O)N/N=C/c1ccc(O)cc1O,1,1,5,106*,8
COc1cc(C)c(Cc2cnc(N)nc2N)cc1OC,-2,-10,-3,-16,52*
Cc1ccc(NS(=O)(=O)c2ccc(C3CCCCC3)cc2)cc1,1,43,4,10,76*
C=CCOc1ccc(C2C(C(=O)c3ccc(C)o3)=C(O)C(=O)N2Cc2cccnc2)cc1 (stereo not given),2,4,23*,6,1
CC(NC(=O)C12CC3CC(CC(C3)C1)C2)C(=O)NN=Cc1ccc([N+](=O)[O-])o1 (stereo not given),.,-4,.,10,.
O=c1cc(-c2c(F)c(F)c(F)c(F)c2F)oc2ccccc12,-2,5,-1,27,7
CCN(CC)c1ccc(/C=C(/C#N)c2nc3ccc(C)cc3[nH]2)c(OC(C)C)c1,0,48,1,-18,15
O=C(CN1CC[n+]2c(-c3cccs3)csc21)c1ccc(-c2ccccc2)cc1,-2,111*,1,2,22
Cc1cc[n+](CC[n+]2ccc(C)cc2)cc1,3,1,-2,0,1
Cc1ccc2c(CNCc3ccccc3)cc(=O)oc2c1,2,.,-1,60,18
COc1cc(C[C@H](C)[C@H](C)Cc2ccc3c(c2)OCO3)ccc1O,1,-11,6,127*,19
O=C(c1ccco1)N1CCN(C(=S)Nc2ccc(Br)cc2Cl)CC1,.,2,.,2,-3
Cc1cc([N+](=O)[O-])ccc1-c1ccc(C2Nc3ccccc3C(=O)N2O)o1 (stereo not given),3,70,12,131*,-4
S=C(Nc1ccc(Oc2ccccc2)cc1)NC1CCCCCC1,4,6,3,95*,18
CC(C)CC(NC(=O)C(CC(C)C)NC(=O)C(Cc1ccc(OCc2ccccc2)cc1)NC(=O)OC(C)(C)C)C(N)=O (stereo not given),2,-14,0,3,4
COc1ccc(OC)c(-c2cc(C(F)(F)F)c3c(n2)sc2c(O)cc(=O)[nH]c23)c1,-2,3,0,1,81*
O=S(=O)(c1ccccc1)N(CC(O)Cn1c2ccccc2c2ccccc21)c1ccccc1 (stereo not given),6,.,2,95*,43
CCOc1ccc(-n2c(-c3ccccc3)nnc2-c2ccccc2)cc1,1,5,16*,0,0
COc1ccc(/C=C2\COc3ccccc3C2=O)cc1OC,-1,-1,2,24,-5
CCCC(=O)NC(c1ccco1)c1cc([N+](=O)[O-])c2cccnc2c1O (stereo not given),-1,-8,6,77*,54*
CCn1c(C)nc2cc(C(=O)N/N=C/c3ccccc3)ccc21,2,5,-2,4,-5
O=C(NCc1ccccc1)C1=C[C@@H](c2csc3ccccc23)C[C@@H](OCCCCO)O1,5,116*,7,14,13
COc1ccc(S(=O)(=O)Nc2cccc(SC)c2)cc1C(=O)N1CCOCC1,0,-5,1,-7,0
SMILES,PP5 primary,Beta apoptosis,PP1 counter,CSC inhib,SKKanGAS inh
NC(=S)N/N=C/c1ccccc1O,0,92*,-5,8,-1
CSCCC(NC(=O)/C(=C/c1ccc(F)cc1)NC(C)=O)C(=O)O (stereo not given),2,-6,1,3,-3
O=C(N/N=C/c1c(O)ccc2ccccc12)c1ccc[n+](CCO)c1,3,11,2,31,1
COc1ccc(NC(=O)CSc2nc(O)cc(=O)n2-c2ccccc2)cc1,.,0,.,-16,88*
Cc1ccccc1NC(=O)C(NC1CCCCC1)C(C)C (stereo not given),0,0,-2,-1,10
O=C(CCc1ccc(O)cc1)c1c(O)cc(O)cc1O,2,3,-8,14,2
O=C1[C@@H]2[C@@H]3C[C@@H]([C@H]4ON=C(c5ccc(OCc6ccccc6)cc5)[C@@H]34)[C@@H]2C(=O)N1c1ccc2c(c1)OCO2,0,4,-3,-1,-15
